This note sets out measurements from PubChem BioAssay.

The source made the active and inactive calls.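 The calls were made as follows, unless noted: active = inhibition above 20% together with a positive visual image hit; inconclusive = visual image hit but inhibition not above 20%; inactive = no visual image hit.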

Test [1] is described as follows: inhibitors of TNFa-induced NFkB p65 translocation, primary screen, imaging, HUVEC, MLSMR starter and 10KST1 sets (AID 438).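 Also: compound added about 3h40 before a 20 min TNFalpha stimulation.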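 As to inhibition: signal is the nuclear over cytoplasmic p65 intensity ratio per well.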 Particulars: HUVEC TNFa-induced p65 nuclear translocation; cell count: measured here: nuclei count (cytotoxicity indicator), at 2.08 µM; inhibition: at 2 µM, stronger effect = higher value, 0% TNFa-plus-vehicle, 100% no-TNFa wells.
Test [2] in a line: reduction of polyQ htt aggregates in cells – imaging, exon1htt(103Q)mCFP cells, high-content imaging, primary screen (AID 483;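 active = visual image review flags a hit and inhibition of aggregation exceeds 20%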;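 also: compound exposure lasted 3 days before fixation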;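 as to nuclei count: percent of the per-plate median nuclei count of sample wells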). Particulars: exon1htt(103Q)mCFP cell line, aggregate imaging, at 2 µM; inhibition of aggregation: stronger effect = higher value; nuclei count: measured here: cell count, toxicity.
The nature of test [3]: endothelial E-selectin expression blockers – imaging, HUVEC, immunofluorescence, MLSMR starter and 10KST1 sets, primary screen (AID 487;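 active = visually confirmed hit in the image check and inhibition above 20%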;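 as to inhibition: signal is fraction of cell area covered by stained E-selectin grains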;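 as to nuclei count: 100% = median nuclei count of all wells on the same plate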). To be noted: HUVEC TNFalpha-induced E-selectin immunofluorescence imaging, at 2 µM; inhibition: stronger effect = higher value; nuclei count: measured here: cell number, toxicity.
Test [4] is described as follows: Primary imaging screen for DUSP6 inhibitors that restore phospho-Erk in transfected HeLa cells, chemical complementation (AID 609;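 active = compounds giving at least 50% inhibition in the cell-based MKP-3 phosphatase rescue imaging test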;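 as to inhibition: phospho-Erk level distribution per well compared with pooled transfected vehicle control wells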). Particulars: HeLa MKP-3 transfected, phospho-Erk imaging KS statistic, at 10 µM, cells stimulated with TPA for 15 min.
Test [5] concerns the target Dual specificity protein phosphatase 6 (Homo sapiens) (UniProt Q16828). The description is as above. Particulars: HeLa MKP-3 transfected, phospho-Erk imaging KS statistic; at 10 µM; stronger effect = higher value; cells stimulated with TPA for 15 min.
Test [6] deals with Voltage-gated potassium channel subunit beta-2 (Rattus norvegicus) (UniProt P62483). As to the kind of experiment: inhibitors of rat Kvbeta2 reductase activity – biochemical, NADPH fluorescence, primary screen (AID 622;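 active = fluorescence slope higher than the sample average by over 3 SD, cut at about -0.22 in these data, passing the limit was not always enough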;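 also: slope of raw intensity against log time taken from 70 to 1610 s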). To be noted: recombinant KvBeta, 4-cyanobenzaldehyde reduction, at 10 µM, stronger effect = higher value.
Voltage-gated potassium channel subunit beta-2 (Rattus norvegicus), sequence (P62483 whole entry, looked up): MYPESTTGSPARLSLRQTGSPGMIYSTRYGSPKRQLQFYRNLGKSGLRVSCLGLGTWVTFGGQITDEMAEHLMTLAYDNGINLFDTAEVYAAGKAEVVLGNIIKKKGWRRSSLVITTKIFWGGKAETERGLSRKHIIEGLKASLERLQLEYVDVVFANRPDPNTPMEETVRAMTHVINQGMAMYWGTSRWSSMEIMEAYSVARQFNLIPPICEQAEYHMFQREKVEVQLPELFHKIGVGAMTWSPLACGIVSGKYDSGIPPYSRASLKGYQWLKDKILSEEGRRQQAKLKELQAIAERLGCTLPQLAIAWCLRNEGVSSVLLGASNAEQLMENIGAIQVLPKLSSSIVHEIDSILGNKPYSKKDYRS
For test [7] the target is unchanged. Description: enhancers of rat Kvbeta2 NADPH turnover – biochemical, NADPH fluorescence, primary screen (AID 623;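 active = NADPH fluorescence slope more negative than the mean of all samples by about 3 SD, 99.7% confidence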;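 also: fluorescence intensity change per second fitted from 20 to 320 s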). Particulars: Recombinant KvBeta, NADPH fluorescence decrease slope, 10 min; at 10 µM; stronger effect = lower value.
The target in test [8] is Alpha-2C adrenergic receptor (Homo sapiens) (UniProt P18825). As to the kind of experiment: compounds altering alpha2C-coupled GIRK flux – cell-based, HEK293 alpha2C/GIRK1/2, thallium flux, primary screen (AID 624;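 active = fluorescence slope after compound addition differing from the mean of all screened samples at 99.7% confidence, in either direction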;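 also: slope of fluorescence ratio to pre-addition baseline per second over 15 to 24 s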). Particulars: thallium flux BTC fluorescence, at 10 µM, actives lie on both sides.
Alpha-2C adrenergic receptor (Homo sapiens), sequence (P18825 whole entry, looked up): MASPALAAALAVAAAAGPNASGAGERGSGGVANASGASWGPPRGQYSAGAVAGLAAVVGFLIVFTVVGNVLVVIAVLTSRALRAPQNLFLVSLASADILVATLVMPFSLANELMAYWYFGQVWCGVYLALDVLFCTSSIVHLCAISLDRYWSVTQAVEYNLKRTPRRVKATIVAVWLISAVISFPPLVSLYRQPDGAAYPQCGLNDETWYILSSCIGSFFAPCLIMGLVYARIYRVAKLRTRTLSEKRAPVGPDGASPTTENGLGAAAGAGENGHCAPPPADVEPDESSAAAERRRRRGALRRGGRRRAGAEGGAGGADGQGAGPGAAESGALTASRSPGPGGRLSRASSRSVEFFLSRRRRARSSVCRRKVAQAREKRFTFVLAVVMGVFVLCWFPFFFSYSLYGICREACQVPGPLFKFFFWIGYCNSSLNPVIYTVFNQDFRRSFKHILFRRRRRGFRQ
Test [9] addresses Muscarinic acetylcholine receptor M4 (Homo sapiens) (UniProt P08173). As to the kind of experiment: M4-linked GIRK flux change, two-sided – cell-based, HEK293 M4/GIRK, thallium flux, BTC-AM, M4 allosteric agonist project, primary screen (AID 625;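 active = fluorescence slope after compound addition differing from the mean of all tested samples at 99.7% confidence, mostly higher but some lower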;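 also: thallium influx through GIRK channels coupled to M4 in HEK293 cells with BTC-AM dye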). Particulars: at 10 µM, actives lie on both sides.
Test [10] can be described thus: loss of swimming-algae plug formation – whole organism, Chlamydomonas reinhardtii, WT vs cilia-less mutant, absorbance, 96-well, primary screen (AID 463189;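 active = inhibition at or above 50% relative to wild type and mutant plate controls; inactive = inhibition below 50%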;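 also: 0% = wild type cc124 cells in DMSO and 100% = ciliumless bld1 mutant cells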). Particulars: Chlamydomonas reinhardtii gravitaxis, OD600 absorbance, 2 days; at 10 µM; stronger effect = higher value.
The nature of test [11]: blockers of RIG-like receptor reporter activation – cell-based, Sendai virus stimulus, luciferase, 10K MLSCN set, TLR/RLR signaling modifier project, primary screen (AID 602276;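 active = inhibition at or above 50% at 10 µM; inactive = inhibition below 50%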;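 also: firefly luciferase from ISG56 promoter only with Renilla not read in this screen; 0% = Sendai virus plus DMSO and 100% = medium plus DMSO without virus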). Particulars: HEK293 RL24 IRF3 luciferase reporter, at 10 µM, stronger effect = higher value. In general terms: In a reporter assay the amount or activity of a reporter protein is the signal.
A short description of test [12]: TLR3 IRF3 reporter activation blockers – cell-based, poly I:C stimulus, luciferase, 10K MLSCN set, primary screen (AID 602277;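 active = inhibition of the reporter signal at or above 50%; inactive = inhibition below 50%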). To be noted: HEK293-TLR3 RL24 IRF3 luciferase reporter, at 10 µM, stronger effect = higher value.
Test [13] can be described thus: inhibitors of larval lipid processing in zebrafish, primary screen, whole organism, PED6 fluorescence, gall bladder and intestine (AID 686;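 active = a full or partial loss of lipid-probe fluorescence in the fish gall bladder, intestine or both, judged by eye; inactive = no fluorescence loss, or compound toxic to the fish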;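 also: larvae 5 to 7 days old with five fish per well; signal comes from phospholipase A2 cleavage of quenched PED6 carried via bile; overnight exposure to compound and PED6 before scoring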). Particulars: Zebrafish larvae PED6 lipid processing, fluorescence scoring; screened at 20 µM (by protocol).
Setting [14] is: measured here: cell density z-score.
Where [15] appears, read: measured here: nuclear c-Myc green intensity z-score.
[16] abbreviates: measured here: nuclear pErk red intensity z-score, stronger effect = higher value.

Dual specificity protein phosphatase 6 (Homo sapiens), sequence (Q16828 whole entry, looked up): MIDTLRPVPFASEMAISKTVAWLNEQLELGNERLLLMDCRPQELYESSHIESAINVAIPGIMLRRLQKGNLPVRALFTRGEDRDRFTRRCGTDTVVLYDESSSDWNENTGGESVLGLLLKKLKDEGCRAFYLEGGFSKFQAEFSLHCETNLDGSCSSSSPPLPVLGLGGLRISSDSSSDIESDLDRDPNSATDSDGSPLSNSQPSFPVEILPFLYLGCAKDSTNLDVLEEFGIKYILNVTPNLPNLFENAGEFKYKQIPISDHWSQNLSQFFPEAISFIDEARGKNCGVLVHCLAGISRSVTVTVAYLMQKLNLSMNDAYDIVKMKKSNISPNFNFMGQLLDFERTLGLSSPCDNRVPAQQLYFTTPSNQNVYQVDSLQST
Muscarinic acetylcholine receptor M4 (Homo sapiens), sequence (P08173 whole entry, looked up): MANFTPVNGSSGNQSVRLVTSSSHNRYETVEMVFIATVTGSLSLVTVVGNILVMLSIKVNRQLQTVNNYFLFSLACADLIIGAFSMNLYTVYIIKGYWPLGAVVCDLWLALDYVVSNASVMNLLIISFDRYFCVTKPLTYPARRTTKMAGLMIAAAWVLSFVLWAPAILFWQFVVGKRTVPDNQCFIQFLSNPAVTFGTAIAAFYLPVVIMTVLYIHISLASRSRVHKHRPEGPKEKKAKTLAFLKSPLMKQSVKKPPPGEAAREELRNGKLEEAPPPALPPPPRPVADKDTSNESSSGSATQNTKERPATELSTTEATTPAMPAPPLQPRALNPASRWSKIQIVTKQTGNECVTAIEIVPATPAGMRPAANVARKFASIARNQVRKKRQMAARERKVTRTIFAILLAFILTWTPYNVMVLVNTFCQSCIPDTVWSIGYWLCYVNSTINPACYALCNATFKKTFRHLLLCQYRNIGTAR

Take `COc1ccc(CNc2oc(COc3ccccc3Cl)nc2C#N)cc1`: the cell count in test [1] came out at 436. The inhibition in test [1] was -2.2% (inactive); in test [3] it was -70.3% (inactive); in [5] it was 3.5% (inactive); in test [10], 31.6% (inactive); in test [11] it was 7.08% (inactive); in test [12], 6.46% (inactive). The inhibition of aggregation in [2] was 21.3% (inactive). Further, the nuclei count amounted to 81.6% in test [2] and 126% in [3]. The z-score was -0.4 in test [4] (setting [14]), 0.197 in test [4] (setting [15]) and -0.0244 in test [4] (setting [16]). The fluorescence slope in test [6] is -0.551 (inactive); in test [9], 0.0036 (inactive). The NADPH fluorescence slope in test [7] is -9.3e-05 (inactive). Besides, the slope in test [8] was 0.00797 (inactive).
For the compound `CCCCOc1ccc(CC(=O)NO)cc1`, the cell count in test [1] turned out to be 619. Also, the inhibition in test [1] is -10.2% (inactive); in test [3], -41.8% (inactive); in test [5] it was -0.493% (inactive); in [10], 7.46% (inactive); in [11], 13.6% (inactive); in [12], 31.2% (inactive). The inhibition of aggregation in test [2] was -11.8% (inactive). In addition, the nuclei count was 91% in [2] and 111% in [3]. Besides, the results for the z-score in test [4] (setting [14]), in test [4] (setting [15]) and in test [4] (setting [16]) were -0.368, -0.467 and -0.347, respectively. Moreover, the fluorescence slope in [6] was -0.547 (inactive). The NADPH fluorescence slope in test [7] is -4.3e-05 (inactive). In addition, the slope in [8] was 0.00497 (inactive).
In the case of `Cc1cccc(COc2ccc(/C(O)=C3\C(=O)C(=O)N(CCN(C)C)C3c3ccncc3)cc2)c1` (stereo not given), in test [1], the cell count turned out to be 526. In addition, the inhibition in test [1] is 3.2% (inactive); in [3], -20.5% (inactive); in test [5] it was -1.75% (inactive); in test [10], -10.1% (inactive); in [11] it was 9.07% (inactive); in test [12], 4.16% (inactive). In addition, the inhibition of aggregation in test [2] is -20.7% (inactive). The nuclei count in [2] stood at 106%; in [3], 126%. For the same compound, the z-score in [4] (setting [14]) is -1.17; in [4] (setting [15]) it was 0.707; in test [4] (setting [16]), -0.252. Further, the fluorescence slope in [6] was -0.434 (inactive). The NADPH fluorescence slope in test [7] is -0.000161 (inactive). In test [8], the slope is 0.00578 (inactive).
For `CC(=O)C1=C(NC(=O)c2ccccc2F)C[C@@H]2[C@H]1C2(C)C`, the cell count in [1] came out at 511. Further, the inhibition in [1] is 0.8% (inactive); in test [3], -94.2% (inactive); in test [5], 11.9% (inactive); in [10], 13.1% (inactive); in [11], -7.48% (inactive); in [12], -10.2% (inactive). Besides, the inhibition of aggregation in test [2] was -2.1% (inactive). Besides, the values for the nuclei count in test [2] and in test [3] were 99.3% and 126%, respectively. Further, the z-score in test [4] (setting [14]) was 0.289; in test [4] (setting [15]), -1.02; in test [4] (setting [16]), 0.959. The figures for the fluorescence slope in [6] and in test [9] were -0.395 (inactive) and 0.00577 (inactive), respectively. Further, in test [7], the NADPH fluorescence slope was -7.2e-05 (inactive). For the same compound, the slope in [8] is 0.00586 (inactive). Besides, the result in [13] was inactive.
In the case of `Cc1cc(N2C(=O)C(=O)/C(=C(/O)c3ccc(F)cc3)C2c2ccc(F)cc2)no1` (stereo not given), the cell count in test [1] was 430. Further, the inhibition in [1] is -7.1% (inactive); in test [3], -108% (inactive); in [5] it was 1.04% (inactive); in test [10] it was 0.694% (inactive); in [11] it was 14.8% (inactive); in test [12], 7.49% (inactive). Further, the inhibition of aggregation in [2] is 10.1% (inactive). In addition, the nuclei count in [2] is 60.9%; in test [3], 122%. For the same compound, the results for the z-score in [4] (setting [14]), in test [4] (setting [15]) and in test [4] (setting [16]) were -1.41, 1.25 and 1.07, respectively. The fluorescence slope in test [6] is -0.407 (inactive); in [9] it was 0.0056 (inactive). Also, the NADPH fluorescence slope in test [7] is -3.1e-05 (inactive). For the same compound, in [8], the slope was 0.00571 (inactive). Moreover, the outcome in [13] was inactive.

For orientation: inhibition means the drop in the measured response relative to a control, in per cent.
